PubChem BioAssay (NCATS)
Results filed as inconclusive are left out. A number with no mark means an inactive call. Calls of active or inactive are those of the source. Calls follow the shape of the dose curve; as a rule, active = well fitted inhibition curve with a large enough effect; inconclusive = small, poorly fitted or top-dose-only effect, or effect the other way; inactive = flat fitted curve, though single readings scatter.

Target: ATPase family AAA domain-containing protein 5 (Homo sapiens) (UniProt Q96QE3)
Experiment: Validation screen for small molecules that inhibit ELG1-dependent DNA repair in human embryonic kidney (HEK293T) cells expressing luciferase-tagged ELG1 (AID 493107); also: nearly all actives have a fitted effect of over 70% in size
Conditions: HEK293T ELG1-luciferase level, luminescence, 5-fluorouridine co-treatment, 16 h; series mostly up to 46.1 µM; activity change, negative = decrease: at the top concentration
Source text: NIH Molecular Libraries Probe Production Network [MLPCN]
NIH Chemical Genomics Center [NCGC]
Assay Provider: Kyungjae Myung, NHGRI, NIH
Keywords: MLPCN, qHTS, NCGC, genotoxicity, cancer
Cancer cells divide rapidly compared to normal cells in the body. During cell division, cancer cells need to duplicate their genome by DNA replication. The failure of genome duplication leads to cancer cells' death. Therefore, inhibitors of DNA replication could specifically kill cancer cells. Based on this concept, many chemotherapeutic agents were developed and have been used to treat cancer patients. However, there are a limited number of agents available in the clinical setting, and some of those that do exist have low efficacy and severe side effects. Therefore, if we can find the compounds that effectively block DNA replication either by directly damaging DNA or by inhibiting other cellular mechanisms, the options for cancer treatment will be broadened. With this in mind, we developed a quantitative high-throughput ELG1-luciferase reporter gene assay. Small molecules that specifically block ELG1 function in response to DNA damage can be identified by monitoring the suppression of luciferase activity. Since ELG1 defines a pathway for repairing DNA damage, agents blocking ELG1 function can be used to sensitize cancer cells to chemotherapeutic agents whose mechanism of action involves the induction of DNA damage.
For genotoxicity screening, 2,000 cells in 4 uL/well were dispensed into white, solid-bottom 1536-well plates using a solenoid-based dispenser. Following transfer of 1 uL 5-Fluorouridine and 23 nL compound or DMSO vehicle by a pin tool, the plates were incubated 16 hr at 37 °C and 5% CO2. 5 ul ONE-Glo (Promega) was then added to each plate and following a 30 min incubation at room temperature, luciferase activity was quantified on a ViewLux CCD-based plate reader.
% is scaled to controls: 0 for no effect and ±100 for the full control effect; potency is read from the fitted curve at half-maximal effect.

Sequence of ATPase family AAA domain-containing protein 5 (Homo sapiens) (Q96QE3 whole entry, looked up, the tested form may be a part): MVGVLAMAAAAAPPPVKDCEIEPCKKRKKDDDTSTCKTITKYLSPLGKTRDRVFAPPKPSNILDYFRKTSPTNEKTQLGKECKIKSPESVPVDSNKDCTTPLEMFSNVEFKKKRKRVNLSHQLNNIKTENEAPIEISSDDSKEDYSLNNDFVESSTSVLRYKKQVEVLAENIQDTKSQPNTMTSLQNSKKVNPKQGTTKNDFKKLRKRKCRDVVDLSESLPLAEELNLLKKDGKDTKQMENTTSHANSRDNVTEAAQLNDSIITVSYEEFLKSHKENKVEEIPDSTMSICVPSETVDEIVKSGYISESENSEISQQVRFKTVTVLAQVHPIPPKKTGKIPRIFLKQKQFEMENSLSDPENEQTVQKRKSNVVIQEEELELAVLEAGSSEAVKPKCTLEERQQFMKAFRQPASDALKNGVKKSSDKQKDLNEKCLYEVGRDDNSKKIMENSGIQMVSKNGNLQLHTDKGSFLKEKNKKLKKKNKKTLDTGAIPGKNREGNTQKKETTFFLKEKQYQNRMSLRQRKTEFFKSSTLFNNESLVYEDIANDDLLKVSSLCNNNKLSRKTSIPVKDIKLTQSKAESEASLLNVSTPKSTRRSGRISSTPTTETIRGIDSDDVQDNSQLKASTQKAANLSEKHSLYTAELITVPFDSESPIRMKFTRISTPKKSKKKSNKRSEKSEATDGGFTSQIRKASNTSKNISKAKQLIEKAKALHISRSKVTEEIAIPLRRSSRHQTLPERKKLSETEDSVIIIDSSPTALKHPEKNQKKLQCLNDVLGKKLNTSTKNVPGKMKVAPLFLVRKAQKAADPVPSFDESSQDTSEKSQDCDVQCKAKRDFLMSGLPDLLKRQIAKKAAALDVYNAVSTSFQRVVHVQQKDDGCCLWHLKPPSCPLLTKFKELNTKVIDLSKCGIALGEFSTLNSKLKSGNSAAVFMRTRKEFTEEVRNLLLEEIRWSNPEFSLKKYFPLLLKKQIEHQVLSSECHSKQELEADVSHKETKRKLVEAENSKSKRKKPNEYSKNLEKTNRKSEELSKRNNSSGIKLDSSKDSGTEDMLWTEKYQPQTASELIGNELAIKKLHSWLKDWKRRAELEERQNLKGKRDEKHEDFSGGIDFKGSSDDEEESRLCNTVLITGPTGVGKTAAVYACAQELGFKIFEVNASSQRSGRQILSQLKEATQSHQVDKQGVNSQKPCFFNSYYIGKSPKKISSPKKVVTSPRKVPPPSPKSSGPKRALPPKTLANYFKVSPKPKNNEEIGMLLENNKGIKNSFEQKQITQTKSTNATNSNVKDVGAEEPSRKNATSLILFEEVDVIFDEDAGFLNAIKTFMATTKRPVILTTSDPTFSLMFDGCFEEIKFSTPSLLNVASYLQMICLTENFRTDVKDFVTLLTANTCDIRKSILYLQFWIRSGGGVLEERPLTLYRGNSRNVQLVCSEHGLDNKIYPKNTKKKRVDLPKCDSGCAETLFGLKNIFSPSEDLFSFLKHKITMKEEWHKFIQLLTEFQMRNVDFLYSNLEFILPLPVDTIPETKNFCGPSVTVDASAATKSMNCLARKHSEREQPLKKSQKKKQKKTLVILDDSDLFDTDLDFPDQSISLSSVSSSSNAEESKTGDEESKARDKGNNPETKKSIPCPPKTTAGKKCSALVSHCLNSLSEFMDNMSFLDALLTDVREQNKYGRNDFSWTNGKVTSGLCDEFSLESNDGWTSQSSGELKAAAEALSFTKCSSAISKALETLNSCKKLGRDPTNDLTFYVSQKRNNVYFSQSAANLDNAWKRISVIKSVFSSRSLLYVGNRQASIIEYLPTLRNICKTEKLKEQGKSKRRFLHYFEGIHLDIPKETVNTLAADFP

Going from `O=C(O)[C@@H]1CCN1` to `O=C(O)CC[N+](=O)[O-]`, the “activity change, negative = decrease” value falls from 0.99% to -3.16%.

Compared with `CNCCc1c[nH]c2ccc(O)cc12`, `NCCc1c[nH]c2ccc(O)cc12` is lower in “activity change, negative = decrease” value: 10.9% for the first, -18.5% for the second.

First: c1ccc(C2(c3ccccc3)CC2C2=NCCN2)cc1 (stereo not given)
Second: C[C@]12N[C@H](Cc3ccccc31)c1ccccc12
The “activity change, negative = decrease” value of the first is lower: 0.356% for the first, 3.53% for the second.

First: Oc1ccc2c3c1O[C@H]1c4[nH]c5c(c4C[C@@]4(O)[C@@H](C2)N(CC2CC2)CC[C@]314)C[C@@]1(O)[C@H]2Cc3ccc(O)c4c3[C@@]1(CCN2CC1CC1)[C@H]5O4
Second: C=CCN1CC[C@]23CCCCC2[C@H]1Cc1ccc(O)cc13 (stereo not given in full)
The “activity change, negative = decrease” value of the first is lower: 2.95% for the first, 15% for the second.

Compared with `c1ccc2sc(C3(N4CCCCC4)CCCCC3)cc2c1`, `S=C(NC1CCCCC1)N1CCC(c2cnc[nH]2)CC1` is higher in “activity change, negative = decrease” value: -7.92% for the first, 0.714% for the second.

First: COC(=O)[C@@H](N)CCCN=C(N)N[N+](=O)[O-]
Second: NC(=NCCC[C@H](N)C(=O)O)N[N+](=O)[O-]
The “activity change, negative = decrease” value of the first is lower: -4.65% for the first, 8.87% for the second.

First: CC(C)Oc1cccnc1N(C)C1CCN(Cc2ccccc2)CC1
Second: CC(C)NC(C)Cc1ccc(I)cc1 (stereo not given)
The “activity change, negative = decrease” value of the first is lower: 0.167% for the first, 5.26% for the second.

Compared with `CCCCc1ccc(C(=O)O)nc1`, `CNCCc1ccc(O)c(O)c1` is higher in “activity change, negative = decrease” value: -12.3% for the first, 14.1% for the second.

Going from `C[C@@H](N)Cc1cnc[nH]1` to `Cn1cnc(CCN)c1`, the “activity change, negative = decrease” value rises from -6.66% to -1.97%.

Going from `CCCN(CCC)[C@@H]1CCc2ccc(O)cc2C1` to `NC1CCc2cc(O)c(O)cc2C1` (stereo not given), the “activity change, negative = decrease” value rises from -1.09% to 5.61%.

Going from `NC(N)=NOCCC(N)C(=O)O` (stereo not given) to `CS(=N)(=O)CC[C@H](N)C(=O)O` (stereo not given in full), the “activity change, negative = decrease” value falls from 10.7% to 3.75%.

Going from `CC(=O)[C@H]1CCC2C3CC[C@H]4C[C@H](O)CC[C@]4(C)C3CC[C@@]21C` (stereo not given in full) to `C[C@]12CCC3C(CC[C@H]4C[C@H](O)CC[C@]34C)C1CC[C@@H]2C(=O)CO` (stereo not given in full), the “activity change, negative = decrease” value falls from 10.5% to -2.87%.

Compared with `CN1C2CCC1CC(OC(=O)c1cc(Cl)cc(Cl)c1)C2` (stereo not given), `COc1cc(C(O)CN)ccc1O` (stereo not given) is higher in “activity change, negative = decrease” value: -17.3% for the first, 14.4% for the second.

Compared with `NC1CC1c1ccccc1` (stereo not given), `CC(=O)NCCc1c[nH]c2ccccc12` is lower in “activity change, negative = decrease” value: 9.94% for the first, 3.28% for the second.

First: CC1=NN=C(c2ccc(N)cc2)c2cc3c(cc2C1)OCO3
Second: COc1ccc2c(c[n+](C)c3c4cc5c(cc4ccc23)OCO5)c1OC
The “activity change, negative = decrease” value of the first is higher: 15.9% for the first, -122% for the second.

Going from `O=C1CCCN1CC#CCN1CCCC1` to `NC(=O)CN1CC(O)CC1=O` (stereo not given), the “activity change, negative = decrease” value rises from 10.5% to 18.6%.

Compared with `C[C@@H]1O[C@H](C[N+](C)(C)C)C[C@H]1O`, `CC(Cc1ccc(O)cc1)NCC(O)c1cc(O)cc(O)c1` (stereo not given) is higher in “activity change, negative = decrease” value: 29% for the first, 29.5% for the second.

With `Clc1cnc(Oc2ccc(Oc3ncc(Cl)cc3Cl)cc2)c(Cl)c1` the “activity change, negative = decrease” value was 15.9%.

With `CN[C@@H]1C[C@@H](c2ccc(Cl)c(Cl)c2)c2ccccc21` the Potency was 23.1 µM (active).
For `C[N+]1(C)C2CCC1CC(OC(=O)C(CO)c1ccccc1)C2` (stereo not given), the Potency was “inactive”.
With `CC[C@@]1(O)C(=O)OCc2c1cc1n(c2=O)Cc2cc3ccccc3nc2-1` the Potency was 0.461 µM (active).
With `Cc1nccc2c1[nH]c1ccccc12` the Potency was 9.2 µM (active).
`CCCN1CCO[C@@H]2c3cc(O)ccc3OC[C@H]21` was tested, and the Potency was “inactive”.
